According to PubChem BioAssay:
Activity calls are given as the source filed them.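 Rule for the calls: active = inhibition at or above 50% at 10 µM; inactive = inhibition below 50%.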

Test: blockers of RIG-like receptor reporter activation – cell-based, Sendai virus stimulus, luciferase, 10K MLSCN set, TLR/RLR signaling modifier project, primary screen (AID 602276);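 note: firefly luciferase from ISG56 promoter only with Renilla not read in this screen; 0% = Sendai virus plus DMSO and 100% = medium plus DMSO without virus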
Conditions: HEK293 RL24 IRF3 luciferase reporter, at 10 µM, stronger effect = higher value

inhibition, inactive:
CCc1nnc(NC(=O)OCc2ccccc2)s1 -17.2%
O=C(C1CC1)N(Cc1ccco1)c1nc(-c2ccccc2)cs1 -13.9%
Cc1ccccc1OCCN1C(=O)NC2(CCc3ccccc32)C1=O (stereo not given) 12%
COc1ccc(OC(C)C(=O)N2CC(C)OC(C)C2)cc1 (stereo not given) 14.1%
CCOC(=O)C(C)On1c(SC(C)C(=O)OCC)nc2ccccc2c1=O (stereo not given) 20%
O=C(COC(=O)Cc1cccc(C(F)(F)F)c1)NCC1CCCO1 (stereo not given) -6.76%
CCCc1[nH]nc2c1C(c1cccc(OC(=O)c3ccco3)c1)C(C#N)=C(N)O2 (stereo not given) 9.57%
CS(=O)(=O)N(CC(=O)N1CCN(c2cccc(Cl)c2)CC1)C1CCCCC1 2.97%
Clc1ccccc1OCc1nn2c(-c3ccncc3)nnc2s1 8.19%
Cc1cccc(N2CCN(C(=O)c3cc4c(=O)[nH]c5ccccc5c4n3C)CC2)c1C 9.93%
N#CC(C(=O)C1CCCCC1)c1nc2ccccc2[nH]1 (stereo not given) 4.07%
Cc1nc2ccccc2c2oc(C(=O)NCc3ccccn3)cc12 -2.75%
COCCN(CC(=O)NC1CCCCC1)C(=O)CSc1nc2ccccc2o1 2.87%
Cc1ncoc1C(=O)Nc1cccc(Cl)c1C -22.6%
COc1cccc(OC)c1C(=O)N1CCOCC1 17.5%
COC(=O)c1ccccc1NC(=O)c1noc2c1CC(C(C)(C)C)CC2 (stereo not given) 8.65%
Cc1ccc(-c2cc(C(F)F)nc(NCc3cccnc3)n2)cc1 7%
O=C(NCc1ccccc1)N1CCn2c(nc3ccccc32)C1 -0.797%
COc1ccc(CN(C)CC(=O)c2c(N)n(Cc3ccccc3)c(=O)n(C)c2=O)c(OC)c1 17.1%
Cc1nc(C)c(C(=O)Nc2ccc(Oc3ccccc3)cc2)o1 -20.2%
CCOc1ccc2nc(NC(=O)C(NS(=O)(=O)c3cccs3)C(C)C)sc2c1 (stereo not given) 18.1%
CC1CCN(CCCNC(=O)c2cn(C)c3ccc(S(=O)(=O)N4CCCC4)cc3c2=O)CC1 3.75%
COCCN1C(=O)C(=O)/C(=C(/O)c2cccc(OC)c2)C1c1ccncc1 (stereo not given) 13.1%
C[C@H](NC(=O)Nc1ccccc1F)C(=O)O 14.6%
Nc1c(Sc2ccccc2)c(=O)[nH]c(=O)n1Cc1ccccc1 -0.235%
Cc1ccc(C)c(Cn2c(=O)n(CCC(=O)NCc3ccco3)c(=O)c3sccc32)c1 19.5%
CCn1c(=S)sc2nc(C)sc21 13.4%
CC(C)(C)OC(=O)N1CCOCCOCCN(C(=O)OC(C)(C)C)CCOCCOCC1 4.46%
O=C(NC1CCCCC1)C(c1ccco1)N(Cc1cccnc1)C(=O)C1COc2ccccc2O1 (stereo not given) 22.1%
COC(=O)c1c(-c2ccc(F)cc2)noc1N -1.09%
Cn1ccnc1C(O)c1ccco1 (stereo not given) 15.2%
O=C(NCCN1CCOCC1)c1ccc2c(c1)N(Cc1ccccc1)C(=O)CS2 -1.65%
N#CC1=C(N)n2c(s/c(=C\c3ccco3)c2=O)=C(C#N)C1c1ccco1 (stereo not given) 19.5%
c1ccc2c(c1)ccc1nnc(-c3ccc4c(c3)OCO4)n12 -1.33%
COc1cccc(-c2cc(C(=O)Nc3cc(C)n(Cc4ccc(Cl)cc4)n3)no2)c1 18.7%
CCC(C)n1[nH]c(=O)c2c(C)cc(C)nc21 (stereo not given) 6.37%
CN(CC(=O)Nc1ccncc1)S(=O)(=O)c1ccccc1 14.3%
CC(=O)Oc1cccc(/C=c2\sc3nc(-c4ccco4)nn3c2=O)c1 21.5%
Cn1c(=O)cc(OCC(=O)N2CCN(c3cccc(C(F)(F)F)c3)CC2)c2ccccc21 13.7%
C=CCc1cc(C(=O)N2CCCCC2)ccc1O 5.94%
